# Only a sample is shown.
# aSyn 5UTR act = Activators via SNCA 5'UTR binding, MLPCN. AID 1814. hit rate 7.1% among 300,000. activity score, % (tested at 7.5 µM), hits read low. alpha-synuclein 5'UTR reporter, activators screen; in the data active = activity score below about -60%
# * marks the source's active call; other numbers are inactive results.
SMILES,aSyn 5UTR act
S=C(Nc1ccc(Cl)cc1)c1nc2ccccc2s1,-126.7*
Cc1nc2c(-c3ccccc3)c(C)nn2c(N)c1-c1ccccc1,-137.5*
COc1ccc(NC(=O)c2cccs2)c([N+](=O)[O-])c1,-160.6*
O=C(/C=C/c1ccc2c(c1)OCO2)N1CCCCC1,-132.4*
CNc1ncc(C(=O)c2ccc(Cl)cc2)s1,-124.2*
Nc1ccc(Br)cc1-c1nc2ccccc2[nH]c1=O,-102.0*
CC1=C/C(=N\NC(=S)NCCc2ccccc2)CC(C)(C)C1,-80.3*
COc1ccc(NC(=O)COc2ccc(/C=N/O)cc2OC)cc1,-66.8*
CC(=O)NC(=S)Nc1sc2c(c1C(N)=O)CCC(C)C2 (stereo unspecified),-83.3*
COc1ccc(C(=O)/C=C(\C)Nc2ccc3c(c2)OCO3)cc1,-169.5*
Cc1ccc(NC(=O)C2COc3ccccc3O2)c(C)c1 (stereo unspecified),-110.0*
CCc1ccc(C(=O)NCc2cccs2)s1,-62.6*
O=C(/C=C/c1ccccc1[N+](=O)[O-])c1ccccc1Br,-78.5*
O=C(CSc1ccc(F)cc1)NC1CCCCC1,-69.4*
Cc1sc(NC(=O)C2=COCCO2)c(C(N)=O)c1C,-62.4*
C/C(CC(=O)Nc1cc(C)cc(C)c1)=N\NC(=O)c1ccccn1,-164.8*
Cc1cc(CN2CCCC(C(=O)Nc3ccc(-c4nc5ccccc5[nH]4)cc3)C2)n[nH]1 (stereo unspecified),-120.8*
O=C(COC(=O)[C@@H]1CCCN1S(=O)(=O)c1ccc(Cl)cc1)NCC(F)(F)F,31.3
CCCn1c(C)cc(C(=O)COc2ncnc3sccc23)c1C,-149.6*
CCn1nccc1C(=O)Nc1ccc(C)c(C)c1,-177.6*
Cc1ccccc1OCc1nc2ccccc2[nH]1,-138.1*
O=C1CCC/C(=N\NC(=O)c2ccc(COc3ccccc3-c3ccccc3)cc2)C1,-71.2*
CC1CCN(c2ccc(-c3cccs3)nn2)CC1,101.5
OCCN1CCN(CC(O)COc2ccc(-c3ccccc3)cc2)CC1 (stereo unspecified),-125.5*
COc1cc(/C=C/C(=O)NC(=O)c2ccccc2O)ccc1OC(C)=O,-161.2*
SMILES,aSyn 5UTR act
O=C(c1ccccc1)c1ccc2nc(-c3ccc(NC(=O)c4ccccc4F)cc3)[nH]c2c1,-100.7*
CC(C)CC(=O)NC(=S)Nc1sc2c(c1C(N)=O)CCC2,-99.6*
O=C(Nc1ccc2c(c1)oc1ccccc12)c1ccncc1,-207.4*
CC(=O)Nc1sc(N/N=C\c2ccccc2F)nc1-c1cccs1,-184.1*
CC(C)[C@@H](CO)NC(=O)c1ccc2c3n(nc2c1)-c1ccc(Cl)cc1CO3,-179.6*
O=C(NCCOc1ccccc1)C1CCCCC1,-88.8*
CC(=O)n1cc(N(C(=O)CCl)c2ccc(Cl)cc2)c2ccccc21,102.8
COc1ccc(NC(=S)NC(=O)/C=C/c2cccs2)cc1,-72.8*
O=C(CN1CCC(NC(=O)c2cccc(F)c2)CC1)Nc1ccc(Br)cc1,67.9
N/C(=N\OC(=O)Cc1ccccc1)c1cccc(Br)c1,-72.2*
NNC(=O)c1cc2cc3ccccc3nc2s1,-94.1*
O=C(Nc1ccccc1)[C@@H]1[C@@H]2C(=O)N(c3ccc(F)cc3)C(=O)[C@@H]2[C@H]2C=CC=NN21,-67.9*
Cc1cccc(NC(=O)C(=O)NCCCc2ccccc2)c1,-76.6*
c1ccc(N2CCN(c3nc(-c4ccccn4)nc4ccccc34)CC2)cc1,-77.5*
Cc1nc(NC(=O)CCl)sc1C(=O)N(C)C,-69.8*
CCCOC(c1ccccc1)(c1ccc(C(F)(F)F)cc1)C(Oc1nc(C)cc(C)n1)C(=O)O (stereo unspecified),61.3
CC(C)(O)C(=O)N/N=C\c1ccc(OC/C=C/c2ccccc2)cc1,-96.1*
Nc1ccccc1-c1nc2ccccc2[nH]c1=O,-141.1*
O=C(Nc1ccc2c(c1)CCC2)c1ccc(Br)o1,-157.0*
COc1cc(OC)cc(-c2nc(-c3ccccc3)no2)c1,-139.7*
Oc1ccc(/C=N/Nc2ncnc3c2ncn3Cc2ccccc2)cc1O,-67.0*
Cc1ccc(C)n1-n1c(C)nc2sc(-c3ccccc3)cc2c1=O,-104.7*
COc1ccc(C(=O)COC(=O)c2ccn(C)n2)cc1,-82.8*
CCCCOC(=O)CSc1nc2c(cc1C#N)C(=O)CC(C)(C)C2,-133.2*
Cc1cccc(Nc2nnc(SCC(=O)Nc3ccccc3[N+](=O)[O-])s2)c1C,-90.5*
SMILES,aSyn 5UTR act
Cc1ccc(OCc2cnc(Cl)s2)c(C)c1,-134.3*
COc1ccc(NC(=O)/C(Cl)=C(/Cl)S(=O)Cc2ccccc2)cn1 (stereo unspecified),120.9
CCCCCCCn1c2c(c(=N)c3c1CCC3)CCCC2,82.5
O=C(Cc1ccc(Br)cc1)NCc1ccccc1,-66.9*
COc1cccc(C=Nc2ccccc2C(=O)Nc2ccccc2)c1O,-70.9*
COc1ccccc1NC(=O)COc1ccccc1C(=O)c1cnn(-c2ccccc2)c1,-135.7*
Clc1ccc2nc3c4ccccc4cnn3c2c1,-160.3*
CCOC(=O)C1CCN(c2nnc(N3CCCC3=O)s2)CC1,-65.9*
CN1CCN(/N=C/c2ccc(N(c3ccccc3)c3ccccc3)cc2)CC1,70.6
Cc1ccc(OCCn2c(NC(=O)c3ccco3)nc3ccccc32)cc1,67.2
COc1ccc(NC(=O)Nc2ccc(F)cc2)cn1,-64.5*
O=C(Nc1ccon1)c1ccc2c(c1)OCO2,-76.0*
Cc1ccc(-c2ccc(SCC(=O)c3ccccc3)nn2)cc1,-64.9*
COc1ccc2o/c(=N\O)c(C(=O)Nc3ccc(C)cc3)cc2c1,-281.7*
O=C(COc1ccccc1)Nc1cccc(-c2cn3cccnc3n2)c1,-83.9*
CN1CCC(=NNC(=O)C(=O)Nc2ccc(F)cc2)CC1,-92.5*
COc1cccc(-n2ccnc2SCC(=O)Nc2nccs2)c1,-73.1*
CCCCOC(=O)Nc1nnc(C(C)C)s1,-127.4*
Cn1c(SCc2ccc(C#N)cc2Cl)nc2ccccc21,-175.7*
Cc1cccc(/C=C(\c2nc3ccccc3[nH]2)S(=O)(=O)c2ccccc2)c1,-118.5*
COc1ccc2c(CC(=O)Nc3nccs3)coc2c1,-101.3*
Cn1c(SCc2ccccc2)nnc1-c1cccs1,-146.8*
O=C(Nc1nccs1)c1ccc2nccnc2c1,-160.6*
CCOc1ccc(-c2nc3ccccc3c(=O)o2)cc1,-62.8*
COc1ccc(NC(=O)c2cccc(OS(=O)(=O)N(C)C)c2)cc1,-115.6*
SMILES,aSyn 5UTR act
O=[N+]([O-])c1ccc(/C=N/Nc2ccc3ccccc3c2)o1,-104.0*
O=C(COc1ccc2c3c(c(=O)oc2c1)CCC3)N1CCCCC1,-81.7*
COc1ccc(-n2ncc3c(NCCCn4ccnc4)ncnc32)cc1,-122.1*
COc1ccc(C(=S)Nc2ccc(N(C)C)cc2)cc1,-99.4*
COc1cc(OC)cc(C(=O)Nc2ccccc2C(=O)N2CCCC2)c1,-123.1*
COC(=O)/C=C/c1cnc2ccccc2c1,-92.3*
O=C(NC(=S)Nc1cccc(O)c1)c1ccco1,-131.2*
Cc1occc1C(=O)Nc1ccc2c(c1)CCC2,-187.8*
O=C(Nc1ccc2nc(-c3ccccc3)[nH]c2c1)c1cccs1,-103.4*
Cc1cc(=O)oc2cc(NC(=O)c3ccc(OC(F)F)cc3)ccc12,-124.4*
CC(C)(C)c1ccc(/C=C/C(=O)Nc2ccncc2)cc1,-77.1*
CN(C)/C=C(\C#N)C(=O)N/N=C/c1ccccc1,-68.6*
COc1ccc(-c2noc(-c3cccs3)n2)cc1OC,-174.0*
CCOC(=O)c1c(NC(=O)/C=C/c2ccc(C)o2)sc(C)c1C,-108.1*
CCc1ccc(-c2nnn(CCC(=O)OC)n2)cc1,77.1
COc1ccccc1-c1noc(-c2ccncc2)n1,-73.9*
COc1ccc(-c2c(C)nc3c(-c4ccc(F)cc4)cnn3c2N)cc1,-142.9*

# From PubChem BioAssay
